Measured values from ChEMBL document CHEMBL5308541, “MAIP: An Open-Source Tool to Enrich High-Throughput Screening Output and Identify Novel, Druglike Molecules with Antimalarial Activity” (ACS Med Chem Lett, 2023).
The whole screen tested about 4,800 compounds, of which about 410 (8.5%) showed an effect of 50% or more. Many of the other results were omitted from the sample, so strong results are more common in it than they were.

Each molecule was assayed on Plasmodium falciparum (assay: Confirmatory screen in NF54 pLDH assay, in single point, at 2uM, 72h). Settings: timepoint 72 hour.
Assay type: functional, Erythrocyte

**Q.** Fc1ccc(N2CC[C@H](CN3CCC(c4c[nH]c5ccccc45)(c4c[nH]c5ccccc45)CC3)C2)cc1 was tested. Which “% Inhibition” value did it give?
**A.** Its value is 102%.

**Q.** For CN1C2CCC1CC(OC(=O)C1CCC(C(=O)OC3CC4CCC(C3)N4C)(c3ccccc3)c3ccccc31)C2 (stereo unspecified), which “% Inhibition” value is on record?
**A.** Its value is 63%.

**Q.** For CN1CCC(N(C)c2ccccc2CNC[C@@H](O)c2cccc(Cl)c2)CC1, which “% Inhibition” value is on record?
**A.** The value was 17%.

**Q.** With O[C@@H](CNCc1ccc2c(c1)CCO2)c1ccc(F)c(F)c1 as the molecule, how does the “% Inhibition” value read?
**A.** Its value is 74%.

**Q.** CC(C)(C)c1ccc(CNC[C@H](O)c2ccc(F)cc2F)cc1 was tested. Which “% Inhibition” value did it give?
**A.** Its value is 91%.

**Q.** With CN1CCN(c2ccc(C(F)(F)F)cc2NCc2cnc[nH]2)CC1 as the molecule, how does the “% Inhibition” value read?
**A.** Its value is 92%.

**Q.** With COc1ccc(CCNCc2ccc3[nH]cnc3c2)c(Cl)c1 as the molecule, how does the “% Inhibition” value read?
**A.** Its value is 48%.

**Q.** With CCN(C(C)=O)c1nc(CN2CC=C(c3c[nH]c4cc(F)ccc34)CC2)cs1 as the molecule, how does the “% Inhibition” value read?
**A.** Its value is 20%.

**Q.** Which “% Inhibition” value does the source give for CN(C)CC12CNCC1CN(c1ccnc3cc(Cl)ccc13)C2 (stereo unspecified) here?
**A.** Its value is 97%.

**Q.** Oc1ccc(C2=CCN(Cc3cccc4[nH]ccc34)CC2)cc1 was tested. Which “% Inhibition” value did it give?
**A.** The value was 38%.

**Q.** With CCCOc1cncc(-c2ccc3c(c2)CNCC3)c1 as the molecule, how does the “% Inhibition” value read?
**A.** Its value is 8%.
